# PubChem BioAssay (NCATS)
# Inconclusive results are not listed. A call without a number means that no potency is given here. Active and inactive are the calls of the source. Calls follow the shape of the dose curve; as a rule, active = well fitted inhibition curve with a large enough effect; inconclusive = small, poorly fitted or top-dose-only effect; inactive = flat fitted curve, though single readings scatter.
# Test: qHTS to identify inhibitors of the type 1 interferon - major histocompatibility complex class I in skeletal muscle: primary screen against the NCATS Pharmaceutical Collection (AID 1347407)
# Conditions: human skeletal muscle cells, IFN-b-induced MHC-I HiBiT luminescence, 24 h; series mostly up to 45.9 µM
# In short: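 Luminescence from HiBiT-tagged endogenous HLA-B*08:01 served as the read-out of IFN-beta-induced MHC class I in CRISPR-engineered C25cl48 myoblasts. Cells received 4 ng/ml IFN-beta plus compound (high final 46 uM, […]) for 24 h.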
row,Compound,Potency
1,CC(C)n1c(/C=C/[C@@H](O)C[C@@H](O)CC(=O)O)c(-c2ccc(F)cc2)c2ccccc21,inactive
2,CO[C@]12C[C@@H](COC(=O)c3cncc(Br)c3)CN(C)[C@@H]1Cc1cn(C)c3cccc2c13,inactive
3,NC(=O)n1c(O)c(C(=O)c2cccs2)c2cc(Cl)ccc21,inactive
4,CCC1NC(=O)c2cc(S(N)(=O)=O)c(Cl)cc2N1 (stereo not drawn),inactive
5,O=C(O)C1(C(=O)O)CCC1.[NH2-].[NH2-].[Pt+2],inactive
6,CCCCN=C(N)N=C(N)N,inactive
7,O=C(Nc1ccc([N+](=O)[O-])cc1)Nc1ccc([N+](=O)[O-])cc1,inactive
8,CC(=O)Nc1ncc([N+](=O)[O-])s1,inactive
9,CN1CCN(c2cc3c(cc2F)c(=O)c(C(=O)O)cn3-c2ccc(F)cc2)CC1,inactive
10,N/C(=N\N=C\c1ccc(Cl)cc1)N/N=C/c1ccc(Cl)cc1,inactive
11,N#C/C(=C1\SCC(c2ccccc2Cl)S1)n1ccnc1 (stereo not drawn),inactive
12,CCNC(=O)NCc1cccc(Cl)c1,inactive
13,CCc1nn(CCCN2CCN(c3cccc(Cl)c3)CC2)c(=O)n1CCOc1ccccc1,inactive
14,CCO[C@@H]1O[C@H](C(COCc2ccccc2)OCc2ccccc2)[C@H](OCc2ccccc2)[C@H]1O (stereo partly drawn),inactive
15,CCOC(=O)c1c(N)sc2c1CCN(Cc1ccccc1)C2,inactive
16,CN1CCc2cccc3c2[C@H]1Cc1ccc(O)c(O)c1-3,inactive
17,CCN1/C(=C/C=C/c2sc3ccccc3[n+]2CC)Sc2ccccc21,inactive
18,CCCCCCCCCCCCCCCC(=O)O,inactive
19,CCCCCCCCCCC[C@@H](C[C@@H]1OC(=O)[C@H]1CCCCCC)OC(=O)[C@H](CC(C)C)NC=O,inactive

row,Compound,Potency
1,C#C[C@]1(O)CC[C@H]2[C@@H]3CCC4=CC(=O)CC[C@@H]4[C@H]3CC[C@@]21CC,inactive
2,CN1CCN(c2c(F)cc3c(=O)c(C(=O)O)cn4c3c2SCC4)CC1,inactive
3,CC(=C(CCOC(=O)C(C)C)SSC(CCOC(=O)C(C)C)=C(C)N(C=O)Cc1cnc(C)nc1N)N(C=O)Cc1cnc(C)nc1N,inactive
4,O=S(c1cc(Cl)cc(Cl)c1O)c1cc(Cl)cc(Cl)c1O,inactive
5,Cc1cc(CC(=O)O)c(C)n1-c1ccc(Cl)cc1,inactive
6,NS(=O)(=O)Cc1noc2ccccc12,inactive
7,CN(C)CCC[C@@]1(c2ccc(F)cc2)OCc2cc(C#N)ccc21,inactive
8,NS(=O)(=O)c1cc(C(=O)O)cc(N2CCCC2)c1Oc1ccccc1,inactive
9,COc1cc(N)c(Cl)cc1C(=O)NC1CCN(Cc2ccccc2)CC1,inactive
10,O=C(CN1CCN(Cc2ccc3c(c2)OCO3)CC1)N1c2ccccc2Sc2ccccc21,inactive
11,CCOC(=O)[C@H](CCc1ccccc1)N[C@@H](C)C(=O)N1[C@H](C(=O)O)C[C@@H]2CCC[C@@H]21,inactive
12,CC(=O)Nc1ccc(OC(=O)c2ccccc2OC(C)=O)cc1,inactive
13,CCOC(=O)Nc1ccc2c(c1)N(C(=O)CCN1CCOCC1)c1ccccc1S2,inactive
14,CC(C(=O)O)c1cccc(Oc2ccccc2)c1 (stereo not drawn),inactive
15,CO[C@H]1C=CO[C@@]2(C)Oc3c(C)c(O)c4c(O)c(c(/C=N/N5CCN(C)CC5)c(O)c4c3C2=O)NC(=O)/C(C)=C\C=C[C@H](C)[C@H](O)[C@@H](C)[C@@H](O)[C@@H](C)[C@H](OC(C)=O)[C@@H]1C,inactive
16,CC(=O)Nc1ccc(S(=O)(=O)Nc2ccc([N+](=O)[O-])cc2)cc1,inactive
17,CC1CCc2c(N3CCC(O)CC3)c(F)cc3c(=O)c(C(=O)O)cn1c23 (stereo not drawn),inactive
18,COc1cc([C@H]2Oc3cc([C@H]4Oc5cc(O)cc(O)c5C(=O)[C@@H]4O)ccc3O[C@@H]2CO)ccc1O,inactive
19,CCC1Nc2cc(Cl)c(S(N)(=O)=O)cc2S(=O)(=O)N1 (stereo not drawn),inactive
